# Inconclusive results are not listed. Entries that show only a call come without a potency. Activity calls are given as the source filed them. The call rests on the fitted dose curve; in most records, active means well fitted inhibition curve with a large enough effect in the repeat runs; inconclusive means weak or mixed curves; inactive means no such curve, though single readings can be large or run the other way.
# Biological target: Cytochrome P450 2D6 (Homo sapiens) (UniProt P10635)
# Experiment: Cytochrome P450 Family 2 Subfamily D Member 6 (CYP2D6) small molecule antagonists: luciferase reporter qHTS assay (AID 1671196); further: nearly all actives have a fitted effect of over 50% in size
# Settings: P450-Glo CYP2D6 enzyme assay, luciferin luminescence, 1 h; series mostly up to 115 µM
# Description: U.S. Tox21 Program National Center for Advancing Translational Sciences [NCATS] U.S. Environmental Protection Agency [EPA] National Institutes of Environmental Health Sciences [NIEHS] National Toxicology Program [NTP] U.S. Food and Drug Administration [FDA] Tox21 Assay Overview: Cytochrome P450 (CYP) enzymes are membrane-bound hemeproteins that play a key role in metabolism of drugs and xenobiotics. Evaluation of the effect of chemicals on CYP isozymes is useful to minimize the adverse drug reactions and toxicities in drug development process. Tox21 chemicals were tested for their effect on CYP enzyme activities by using P450-Glo (TM) screening systems (Promega Corporation, Madison, WI). These systems provide a luminescent method containing proluciferin substrates and are converted to luciferin products by CYP isozymes. The luciferin products formed are detected with a luciferin detection reagent, and the amount of light produced is proportional to CYP activity. P450-Glo (TM) CYP2D6 screening system (Catalog. No. V9890) was used to detect the compounds that interfere in CYP2D6 activity.
# Tox21 Assay Protocol Summary: Two ul of enzyme-substrate mix was dispensed into medium binding white/solid 1536-well plates (Greiner Bio-One North America Inc., Monroe, NC) using a BioRaptr Flying Reagent Dispenser (FRD, Beckman Coulter, Brea, CA). […] The assay plates were incubated at room temperature for 10 min. Then 2 ul of NADPH regeneration solution was added to each well of the assay plates using an FRD and incubated at room temperature for 1 h. The reaction was stopped by adding 4 ul of detection reagent using an FRD and after 20 min incubation at room temperature the luminescence signal was measured using a ViewLux plate reader (Perkin Elmer, Shelton, CT). Data were expressed as relative luminescence units.
# Potency means the concentration at half of the fitted maximal effect.
# Chain of Cytochrome P450 2D6 (Homo sapiens) (P10635 whole entry, looked up): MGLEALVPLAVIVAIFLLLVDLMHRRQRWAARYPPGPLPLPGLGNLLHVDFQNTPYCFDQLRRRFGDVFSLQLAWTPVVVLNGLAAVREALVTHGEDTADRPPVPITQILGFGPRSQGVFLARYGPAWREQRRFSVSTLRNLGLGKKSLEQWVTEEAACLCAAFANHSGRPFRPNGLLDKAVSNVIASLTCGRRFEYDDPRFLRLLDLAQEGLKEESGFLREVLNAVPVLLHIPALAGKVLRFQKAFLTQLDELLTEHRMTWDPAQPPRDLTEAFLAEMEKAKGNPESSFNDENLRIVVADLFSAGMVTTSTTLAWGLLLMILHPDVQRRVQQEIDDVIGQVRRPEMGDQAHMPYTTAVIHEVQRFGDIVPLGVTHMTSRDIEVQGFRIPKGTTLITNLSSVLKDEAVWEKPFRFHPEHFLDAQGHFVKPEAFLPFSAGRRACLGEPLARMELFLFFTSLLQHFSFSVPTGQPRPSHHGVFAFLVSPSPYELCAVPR
SMILES,Potency,"activity change, negative = inhibition"
CCCN(CCC)CCc1cccc2c1CC(=O)N2,977 nM (active),
CC(C)(C)c1nnc(NS(=O)(=O)c2ccccc2)s1,inactive,
OCCOc1ccc(OCCO)cc1,inactive,
COc1ccc2c(c1)c(CC(=O)OCC(=O)O)c(C)n2C(=O)c1ccc(Cl)cc1,inactive,
OCCCC1CCCCC1,inactive,
COc1cc(C(=O)N2CCCCCCC2)cc(OC)c1OC,inactive,
NCCCNCCSP(=O)(O)O,,-0.545% [at 10.5 µM] (inactive)
NC(=O)c1cn(Cc2c(F)cccc2F)nn1,inactive,
C=CCS(=O)(=O)O,inactive,
CC/C=C\CC/C=C/C(OCC)OCC,inactive,
CC(C)=CCCC(C)CC(=O)O (stereo not given),inactive,
CC1=CC(C)C(C=O)CC1 (stereo not given),inactive,
CCCCC/C=C\CCC=O,inactive,
CCCCCSCCCCC,inactive,
CCC(C)S (stereo not given),,-10.7% [at 4.07 µM] (inactive)
Cc1c(NC(C)C)c(=O)n(-c2ccccc2)n1C,inactive,
CCO[Si](CCC1CCC2OC2C1)(OCC)OCC (stereo not given),inactive,
CCSC(=O)N(CC(C)C)CC(C)C,inactive,
CCCCCCOC(=O)CCCCC(=O)OCCCCCC,inactive,
OC(CCN1CCCCC1)(c1ccccc1)C1CC2C=CC1C2 (stereo not given),776 nM (active),

SMILES,Potency,"activity change, negative = inhibition"
CCCCNC(=O)NCCCC,inactive,
CC[N+](C)(C)c1cccc(O)c1,inactive,
NS(=O)(=O)c1ccccc1Cl,inactive,
O=C1CCCC(=O)C1,inactive,
COC(C)(C)CCCC(C)CC=O (stereo not given),inactive,
CCC=O,inactive,
NS(=O)(=O)c1cc(C(=O)NN2C[C@H]3[C@H]4CCC(C4)[C@H]3C2)ccc1Cl,inactive,
O=C(O)CCCl,inactive,
CC/C=C\CC/C=C/CO,inactive,
CC(=O)OCC(=O)[C@@]1(O)CC[C@H]2[C@@H]3CCC4=CC(=O)CC[C@]4(C)[C@H]3C(=O)C[C@@]21C,2450 nM (active),
CN1CCCC1,inactive,
OC[C@]1(O)OC[C@@H](O)[C@H](O)[C@@H]1O,inactive,
N=C(N)c1ccc2cc(OC(=O)c3ccc(N=C(N)N)cc3)ccc2c1,inactive,
CC(C[N+](C)(C)C)OC(N)=O (stereo not given),inactive,
Cc1cc2c(cc1S(N)(=O)=O)S(=O)(=O)CCC2,inactive,
c1cnc(N2CCN(Cc3ccc4c(c3)OCO4)CC2)nc1,1230 nM (active),
O=c1cc(-c2ccccc2)oc2ccccc12,inactive,
CC(C)(O)C#CC(C)(C)O,inactive,
O=C(O)CN(CCOCCOCCN(CC(=O)O)CC(=O)O)CC(=O)O,,-9.59% [at 0.435 µM] (inactive)
CCCCCCCCCCCC,inactive,

# — PubChem BioAssay (Tox21)
